tim10-1 inh – tim10-1 yeast growth inhibition | S. cerevisiae tim10-1 ts strain growth, BacTiter-Glo, 24 h | inhibition, % at 20 µM | 2.2% of 330,000 active | AID 463190;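 active = inhibition of at least 40%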;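 also: mutant grown at 25 °C; 0% = DMSO wells with yeast and 100% = wells holding no yeast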
B2AR ag – human beta-2 adrenergic receptor agonism by FAP. Am2.2-beta2AR cells, FAP receptor internalization, flow cytometry. response, % (concentration not given with the values). 0.43% of 340,000 active. AID 504454;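 active = response above a set limit, near 3 SD of response in nonfluorescent compounds, cut at about 42% in these data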
Target sequence (P07550 whole entry, looked up): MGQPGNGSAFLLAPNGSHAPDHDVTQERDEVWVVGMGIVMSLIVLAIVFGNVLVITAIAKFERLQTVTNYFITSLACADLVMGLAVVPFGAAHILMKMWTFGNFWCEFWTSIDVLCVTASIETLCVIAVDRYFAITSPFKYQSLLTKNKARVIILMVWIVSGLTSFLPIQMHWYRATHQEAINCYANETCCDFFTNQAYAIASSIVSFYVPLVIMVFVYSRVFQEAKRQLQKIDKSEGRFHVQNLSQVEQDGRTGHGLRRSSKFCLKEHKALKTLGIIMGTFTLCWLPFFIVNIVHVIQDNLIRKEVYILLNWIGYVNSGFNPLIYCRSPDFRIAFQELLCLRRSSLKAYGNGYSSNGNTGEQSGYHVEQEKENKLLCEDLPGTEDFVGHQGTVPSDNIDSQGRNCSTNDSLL
PfHsp90 yeast 2 – growth inhibition of yeast expressing Plasmodium Hsp90 | S. cerevisiae expressing PfHsp90, BacTiter-Glo ATP, 48 h; yeast lacking PDR1 and PDR3 efflux regulators | 0.32% of 310,000 active | AID 504621 | inhibition, % at 9.4 µM;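 active = every replicate shows inhibition above about 80%, whatever the replicate mean, limit read from the data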;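 also: 0% = DMSO neutral controls and 100% = 20 µM radicicol positive controls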
TIM10 inh – growth inhibitors of TIM10 yeast strain. S. cerevisiae TIM10 strain growth, BacTiter-Glo luminescence, 24 h. 1.4% of 330,000 active. inhibition, % at 10 µM;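 active = inhibition of 40% or more at the single tested concentration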;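 also: wild-type TIM10 isogenic control strain grown at permissive 25 °C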
tim23-1 inh – inhibits growth of tim23-1 mutant yeast | S. cerevisiae tim23-1 growth, BacTiter-Glo luminescence, 24 h | inhibition, % at 20 µM | 1.3% of 330,000 active;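 active = growth inhibition of the mutant yeast at or above 50%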;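 also: temperature-sensitive mutant grown at 25 °C; plate controls were DMSO-treated mutant yeast for no effect and medium wells lacking yeast for full effect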
tim10 confirm – TIM10 yeast growth inhibition, confirmed. shares compounds with TIM10 inh. S. cerevisiae tim10 strain growth, BacTiter-Glo luminescence, 24 h. inhibition, % at 10 µM. 63% of 4,600 active. AID 463215;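 active = inhibition of yeast growth at or above a set limit in either of two replicates at 10 µM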;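 also: this counterscreen used the strain with wild-type TIM10; 0% = yeast with DMSO and 100% = medium wells lacking yeast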
An asterisk follows results filed as active; . = not tested or not shown. A selection: hits, their analogues and other compounds. The true share with any hit is near 3.8%.

SMILES | tim10-1 inh | B2AR ag | PfHsp90 yeast 2 | TIM10 inh | tim23-1 inh | tim10 confirm
CCOC(=O)Nc1cccc(OCC(=O)Nc2ccccc2OC)c1 | 34 | 5 | -15 | 42* | 46 | 15
Cc1ccc2nc(-c3ccccc3)c(CN3CCSCC3)n2c1 | 35 | -7 | 7 | 4 | 28 | .
CN(C)Cc1cc(C(C)(C)c2ccccc2)ccc1O | . | -5 | 6 | . | . | .
COc1cnc(-c2ccccn2)nc1Sc1c(Cl)cccc1Cl | 34 | 2 | . | 50* | 19 | 38*
Cn1c(Cl)c(C(=O)Nc2ccccc2)c2ccccc21 | -7 | -9 | -5 | 51* | 46 | 57*
CN1C(=O)C2(OCC(COc3ccc(Cl)cc3)O2)c2ccccc21 (centres undefined) | -21 | -1 | -15 | -7 | 24 | .
CCN(CC)S(=O)(=O)c1ccc(/C=C/C(=O)Nc2cccc(F)c2)cc1 | 39 | 12 | -4 | 59* | 28 | -13
CCCC(=O)OCC(=O)Nc1ccc([N+](=O)[O-])cc1C#N | 17 | 5 | 10 | 4 | 10 | .
Cc1cccc(OCC(O)CN2CCN(c3ccccn3)CC2)c1C (centres undefined) | -6 | -2 | -29 | 98* | -6 | 1
CCN(CC)c1ccc(C(=S)NC2CCCCC2)cc1 | 32 | 3 | -1 | 46* | 24 | 28
c1ccc(Cc2nc3ccccc3n2Cc2ccccc2)cc1 | 29 | 0 | -10 | 44* | 14 | 32*
COc1ccccc1OCCNC(=O)CCC(=O)N1CCOCC1 | -11 | 2 | 2 | -8 | 4 | .
CC(/C=N/n1c(-c2cccnc2)n[nH]c1=S)=C\c1ccccc1 | 31 | 0 | 6 | 6 | -20 | .
O=S(=O)(c1ccc(SCCOc2ccc(Br)cc2)nc1)N1CCCC1 | 17 | -6 | -3 | 7 | 18 | .
COc1ccc(S(=O)(=O)N2CCc3ccccc32)cc1C(=O)N1CCOCC1 | 9 | -1 | 5 | 9 | 8 | .
Cc1ccc(/C=C/C(=O)c2cc(Br)ccc2OC(=O)c2ccco2)cc1 | 37 | 3 | -14 | 47* | 40 | 44*
Cc1ccc(C(=O)C(C(=O)/C=C/c2ccccc2)=C2SCCCS2)cc1 | 37 | 17 | 19 | 52* | 32 | -16
Cc1ccc(C(=O)NNC(=O)c2n[nH]c(=O)c3ccccc23)cc1C | 0 | 3 | -28 | 8 | -16 | .
CCC(C)Sc1cccc(-c2nc3ccc(C)cn3c2NC2CCCCC2)c1 (centres undefined) | 16 | 14 | 10 | 11 | 28 | .
CCC(C)NC(=O)c1cc2cc3ccc(OC)cc3nc2s1 (centres undefined) | 27 | 16 | 14 | 46* | 37 | 25
Cc1ccccc1-n1nnnc1SCC(=O)c1c(N)n(C2CC2)c(=O)[nH]c1=O | -1 | -2 | -2 | -1 | 2 | .
Cc1[nH]c2ccccc2c1C(=O)COC(=O)c1ccc([N+](=O)[O-])s1 | -18 | 5 | 13 | 71* | 27 | 83*
CCC(C)n1c(S(=O)(=O)O)nc2ccccc21 (centres undefined) | 11 | 4 | -16 | -5 | 6 | .
O=C1C=C(Nc2ccc(Cl)cc2)CC(c2ccc(Cl)cc2)C1 (centres undefined) | 26 | 5 | . | 42* | 28 | 22
COC(=O)CC(NC(=S)NC(=O)c1ccccc1)c1ccc(Br)cc1 (centres undefined) | 26 | 2 | -16 | 40* | 34 | 37*
SMILES | tim10-1 inh | B2AR ag | PfHsp90 yeast 2 | TIM10 inh | tim23-1 inh | tim10 confirm
Cc1cc2occ(CC(=O)NC3=NCCS3)c2cc1C(C)C | 33 | 2 | 6 | 40* | 4 | 37*
COc1ccc(Cl)cc1NC(=O)Nc1ccc(C(=O)N2CCOCC2)cc1 | -1 | 11 | 7 | 11 | 1 | .
CC1CCc2c(C(=O)Nc3ccccn3)csc2C1 (centres undefined) | 7 | -18 | 9 | 13 | 40 | .
CC(=O)N1CCN(c2nc3ccc([N+](=O)[O-])cc3s2)CC1 | -10 | 4 | 4 | -1 | -2 | .
CCC1CCC(NC(=O)Nc2cccc(OC)c2)CC1 (centres undefined) | 30 | 7 | -10 | 45* | 25 | 24
Nc1cc2c3ccccc3ccc2c2ccccc12 | . | 0 | . | . | . | .
CCc1ccc(/C=C2\SC(N3CCCC3)=NC2=O)cc1 | 21 | 1 | -18 | 44* | 38 | 41*
O=C(N/N=C/C1C(c2ccccc2)C1(Cl)Cl)c1cccc(Cl)c1 (centres undefined) | 37 | -4 | -18 | 40* | 44 | 12
COc1ccc2cc3cc(C(=O)NCCN4CCc5ccccc5C4)sc3nc2c1 | 26 | -9 | -30 | 69* | 22 | 67*
COC(=O)C1=C(C(=O)OC)C(C(=O)OC)C(C(=O)OC)C(C(=O)OC)(C(=O)OC)C(C(=O)OC)=C1C(=O)OC (centres undefined) | . | 7 | 27 | . | . | .
Cc1cccc(N2C(=O)CC(Sc3nc(C)cc(C)n3)C2=O)c1 (centres undefined) | 33 | -8 | 9 | -6 | 3 | .
Fc1ccc(NC(=S)NN=C2CCCCCC2)cc1 | 34 | 1 | 1 | 45* | 31 | 21
COCC(=O)OC1CCn2c1nc1c2C(=O)C(C)=C(NC(C)=O)C1=O (centres undefined) | . | 22 | 4 | . | . | .
O=S(=O)(c1ccc(-c2csc(-c3cccnc3)n2)cc1)N1CCCCC1 | 37 | 9 | . | 48* | 21 | 28
COc1ccc(OCC(O)Cn2cnc(-c3ccc(Br)cc3)c2)cc1 (centres undefined) | 7 | -6 | 22 | 52* | 7 | -23
COc1ccc(-c2cc(C(F)F)n3ncc(C(=O)NCC4CCCO4)c3n2)cc1 (centres undefined) | 23 | 3 | -3 | 45* | 21 | 34*
O=C(CCl)N1c2ccccc2OCC1c1ccccc1 (centres undefined) | 39 | 11 | -34 | 28 | 46 | .
Cc1ccsc1/C=N/NC(=S)NCc1ccccc1 | 35 | -4 | -9 | 54* | 28 | 44*
O=C1/C(=C/c2ccc(F)cc2)SC(=S)N1CC(=O)N1CCCCC1c1cccnc1 (centres undefined) | -24 | 4 | -5 | 30 | 30 | .
COc1ccc(S(=O)(=O)n2nc(OC(=O)c3ccncc3)cc2N)cc1 | 23 | 2 | 0 | 16 | 13 | .
O=C1CC(SCc2nc3ccccc3[nH]2)C(=O)N1c1ccc(Cl)cc1 (centres undefined) | 32 | 5 | 7 | 21 | 36 | .
O=C(CSc1nnc(NC(=O)C2CCC2)s1)Nc1ccccc1F | -30 | -6 | 10 | 12 | 4 | .
O=C(Nc1ccc(Oc2ccc3ccccc3c2)cc1)c1ccco1 | 26 | -3 | -14 | 43* | 34 | 36*
